HT1080 IDH1KD tx: HT-1080 IDH1 knockdown cell toxicity (counter line); HT-1080 IDH1 knockdown viability, ATP luminescence, 48 h; Potency, µM (doses to about 46.1 µM), actives largely listed as cytotoxic; 360,000 tested, 2% active; AID 686971
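Using the IDH1-knockdown HT-1080 line run in the same batch and compound series as the NT line, viability after 48 h at 37 °C was determined by CellTiter-Glo luminescence and expressed as % activity.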
TGFb inhibitor: TGF-b pathway inhibition | AID 588855 | Potency, µM (top dose mostly 46.1 µM), hits mostly inhibitors | HepG2 CAGA-GFP TGF-b/SMAD3 reporter, GFP fluorescence, 18 h; TGF-beta stimulated, 500 pg/mL final | 410,000 tested, 1.2% active; also: nearly all actives have a fitted effect of over 65% in size
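TGF-beta reporter screen: HEPG2 CAGA-GFP, 1% FBS, 500 pg/mL TGF-beta final, 18 h; per-cell GFP summed per well; curves fitted and categorized by class.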
HT1080-NT tox: kills 2HG-producing HT-1080-NT fibrosarcoma cells | HT-1080-NT fibrosarcoma viability, CellTiter-Glo ATP luminescence, 48 h | Potency, µM (titrated, usually from 46.1 µM), usual class: cytotoxic | AID 686970 | 360,000 tested, 1.6% active;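 also: NT is the 2HG producing partner of a matched IDH1 knockdown line; nearly all actives have a fitted effect of over 55% in size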
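HT-1080-NT fibrosarcoma cells (2HG-overproducing), 750 cells/well in RPMI with 5% FBS, dosed after 2 h and incubated 48 h at 37C. CellTiter-Glo luminescence normalized to DMSO and no-cell wells; concentration-response curves fitted and classed.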
KB-V1 MDR tox: KB-V1 MDR subline cytotoxicity | Potency, µM (doses to about 46.1 µM), hits mostly cytotoxic | 400,000 tested, 3.4% active | KB-V1 MDR cells viability, CellTiter-Glo, 72 h; also: nearly all actives have a fitted effect of over 60% in size
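Compound-treated KB-V1 multidrug-resistant cells, 72 h, 37 degrees C; viability by CellTiter-Glo. Fitted qHTS curves give the values.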
KB-3-1 tox: KB-3-1 parental cell cytotoxicity; Potency, µM (titrated, usually from 46.1 µM), most hits filed as cytotoxic; KB-3-1 viability, CellTiter-Glo ATP luminescence, 72 h; 400,000 tested, 1.4% active; also: nearly all actives have a fitted effect of over 60% in size
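Screening of KB-3-1 cells (DMEM, 10% FBS, phenol-red free) ran from lowest to highest compound concentration; after 72 h at 37 °C viability was read luminescently and curves fitted.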
HepG2 tox-1: counter-screen for TGF-b inhibitors: cytotoxicity in HepG2 cells. Potency, µM (series often up to 46.1 µM), hits mostly cytotoxic. HepG2 CAGA-GFP viability, ATP luminescence, 18 h. AID 588856. 410,000 tested, 0.76% active
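HepG2 CAGA-GFP cells (1000/well, DMEM with 1% FBS) received compound, then TGF-beta at 500 pg/mL final, and were incubated 18 hours at 37 degrees C. Viability was read by CellTiter-Glo luminescence. Media-only wells were set as complete cell-killing and DMSO as no toxicity.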
TGFb confirm: TGF-b pathway inhibition, cherry-pick retest | AID 720534 | 1,600 tested, 63% active | Potency, µM (top dose mostly 46.1 µM), most hits filed as inhibitors | shares compounds with TGFb inhibitor | HepG2 CAGA-GFP TGF-b reporter, GFP fluorescence, 18 h; cells stimulated with TGF-beta, 500 pg/mL; also: nearly all actives have a fitted effect of over 65% in size
HepG2 tox-2: counter-screen for TGF-b inhibitors: cytotoxicity in HepG2 cells; shares compounds with TGFb inhibitor; HepG2 CAGA-GFP viability, ATP luminescence, 18 h; cells stimulated with TGF-beta, 500 pg/mL; Potency, µM (top dose mostly 46.1 µM), hits mostly inhibitors; 1,600 tested, 27% active; also: nearly all actives have a fitted effect of over 70% in size
TGFb CCL64 inh: blocks TGF-b signaling in CCL64 reporter cells; shares compounds with TGFb inhibitor; CCL64 CAGA-GFP reporter, TGF-b stimulated, GFP fluorescence, 18 h; Potency, µM (doses to about 46.1 µM), hits mostly inhibitors; 1,600 tested, 41% active; AID 720536; also: nearly all actives have a fitted effect of over 65% in size
COP TGFb inh: validation of TGF-b inhibitors in HepG2 COP promoter reporter. shares compounds with TGFb inhibitor. HepG2 COP-GFP TGF-b reporter, GFP fluorescence, 18 h; cells stimulated by added recombinant TGF-beta. Potency, µM (highest dose often 46.1 µM), hits mostly inhibitors. 1,600 tested, 3% active. AID 720537; also: nearly all actives have a fitted effect of over 70% in size
Numbers stand for hits; 0 = inactive; ? = inconclusive; - = no result given; [ ] = remark or other dose. In the library only some 6.6% were active in any assay of this set; here they are far more common. Calls follow the shape of the dose curve; as a rule, active = well fitted curve in the direction sought with a large enough effect; inconclusive = small, poorly fitted or top-dose-only effect, or another doubt; inactive = no such curve, though single readings can be large; an effect the other way counts as inactive or inconclusive.

SMILES	HT1080 IDH1KD tx	TGFb inhibitor	HT1080-NT tox	KB-V1 MDR tox	KB-3-1 tox	HepG2 tox-1	TGFb confirm	HepG2 tox-2	TGFb CCL64 inh	COP TGFb inh
O=S(=O)(Nc1cccc2cccnc12)c1ccccc1	23µM	7.1µM	26µM	?	?	0	23µM	?	12µM	0
COc1ccc(CCNC(=O)CNS(=O)(=O)c2ccc(Cl)cc2)cc1	0	?	0	?	0	0	0	0	0	0
CCCCn1nnnc1C(c1cccc2ccccc12)N1CCN(C/C=C/c2ccccc2)CC1 (stereo not drawn)	?	11µM	?	?	?	0	?	?	?	0
O=C(CCCN1C(=O)/C(=C\c2ccccc2)SC1=S)Nc1cccc(C(=O)O)c1	0	0	0	0	0	0	-	-	-	-
CN(C)c1cccc(/C=C(\C#N)c2ccccc2)c1	3.3µM	13µM	?	?	5.8µM	0	?	0	?	0
CCN(CC)C(=O)[C@H]1C[C@H](CC(=O)NCc2cccc(C(F)(F)F)c2)C(=O)N2CCc3c([nH]c4cc(-c5ccco5)ccc34)[C@]12C	?	10µM	?	?	15µM	0	9.2µM	16µM	12µM	0
COc1cccc(NC(=O)Nc2nc(SC(C)(C)C)ns2)c1	?	6.3µM	?	?	?	0	10µM	?	8.2µM	0
CC(C)c1ccc(NC(=O)Cn2cc(S(=O)(=O)Cc3cccc(Cl)c3)c3ccccc32)cc1	-	?	-	0	0	0	-	-	-	-
CCOc1ccc(-c2nnc(SCC(=O)N3CCNC3=O)o2)cc1	0	0	0	0	0	0	-	-	-	-
O=C(C#Cc1ccccc1)Nc1cccc(F)c1	3.7µM	4µM	?	?	23µM	0	2.1µM	6.5µM	5.8µM	0
CC(C)C[C@H]1CNC(=S)N1C[C@H]1CCCN1C[C@H](Cc1ccc(O)cc1)N1C[C@H](Cc2ccccc2)N(CC2CCCCCC2)C1=S	0	?	0	?	?	0	?	0	?	0
Oc1ccc(C[C@H]2CNC(=S)N2CC2CCCN2C[C@H](Cc2ccc(O)cc2)N2C[C@H](Cc3ccccc3)N(CC3CCCCC3)C2=S)cc1 (stereo partly drawn)	0	7.9µM	0	0	0	0	6.5µM	?	?	0
O=C(/C=C/c1ccc(Cl)cc1)c1ccc([N+](=O)[O-])o1	13µM	3.55µM	?	?	?	0	2.91µM	7.31µM	2.06µM	0
COc1ccc(-c2nnc(SCc3nnc(-c4ccccc4)o3)n2-c2ccccc2)cc1	?	0	0	?	0	0	-	-	-	-
Nc1c(C(=O)c2ccc(Cl)cc2)sc2nsc(SCCN3CCOCC3)c12	0	0	0	0	0	0	-	-	-	-
Cc1cccc(N2CCN(C(=O)c3cn(C)c(=O)c4c3c3ccccc3n4C)CC2)c1C	17.8µM	10µM	?	?	?	0	?	?	20.6µM	0
CC(=O)Nc1ccc(-c2ccnc3c2CC(C(=O)Nc2cccc(C(C)=O)c2)O3)cc1 (stereo not drawn)	0	0	0	0	0	0	-	-	-	-
Cn1c(CC(=O)Nc2ccc(Cl)c(Cl)c2)nnc1SCC(=O)Nc1nccs1	0	0	0	0	0	0	-	-	-	-
Cc1ccccc1CCNC(=O)c1ccc(Cl)c(S(=O)(=O)N2CC(C)OC(C)C2)c1 (stereo not drawn)	0	10µM	0	1.84µM	5.17µM	0	16.4µM	?	?	0
CCCN1C(=O)/C(=C/c2ccncc2)SC1=S	0	0	0	0	0	0	-	-	-	-

Assay outcomes as filed in PubChem.
